Each structure is given as a SMILES string. Where “and” joins values, the source holds several entries; their conditions need not be identical. Equal entries are not always repeated. Records with an inconclusive call do not appear. Some structures have more than one record in an assay (separate samples or runs), and their calls can disagree. Calls of active or inactive are those of the source. Unless noted, calls come from the whole dose curve; as a rule, active = well fitted curve in the direction sought with a large enough effect in the repeat runs; inconclusive = weak or mixed curves; inactive = no such curve, though single readings can be large; an effect the other way counts as inactive or inconclusive.

Test [1] can be described thus: qHTS assay to identify small molecule that activate the aryl hydrocarbon receptor (AhR) signaling pathway - cell viability counter screen (AID 743086).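 Note: HepG2 liver cells carrying the AhR DRE luciferase reporter; series mostly up to about 70 µM; nearly all actives have a fitted effect of over 45% in size.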 Put shortly:
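HepG2-AhR-luc (HG2L7.5c1) cells, 4000/well, treated 24 h at 37 C with compound; viability measured as CellTiter-Fluor fluorescence after 30 min in the same wells as the luciferase read.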
For orientation: In qHTS, concentration-response curves come from the screen itself.

Test [2] is described as follows: qHTS assay to identify small molecule antagonists of the peroxisome proliferator-activated receptor gamma (PPARg) signaling pathway - cell viability counter screen (AID 743194). Note: nearly all actives have a fitted effect of over 55% in size. The settings on record: Potency: co-treated with 50 nM rosiglitazone unless noted. Put shortly:
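Cytotoxicity counter screen in PPARg-bla HEK293H cells, same wells as reporter assay. Compounds plus 50 nM rosiglitazone (final) for 17 h at 37 C, then viability read by CellTiter-Glo luminescence.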

Test [3] in a line: qHTS assay for small molecule agonists of the antioxidant response element (ARE) signaling pathway - cell viability counter screen (AID 743203; calls by dose curve; note: nearly all actives have a fitted effect of over 55% in size; note: potency is the fitted concentration of half-maximal effect). In a few lines:
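Measured in the same wells as the beta-lactamase ARE reporter, this read-out is CellTiter-Glo luminescence from HepG2 ARE-bla cells given compounds for 16 hrs.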

Test [4] in a line: qHTS assay for small molecule activators of the heat shock response signaling pathway - cell viability counter screen (AID 743209). Note: nearly all actives have a fitted effect of over 50% in size. Put shortly: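 Same-well multiplex: after 2.5 h room-temperature incubation with LiveBLAzer B/G substrate and fluorescence reading, CellTiter-Glo reagent was added to HSE-bla HeLa cells that had received compound for 5 h at 37 C; luminescence read after 30 min.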

The nature of test [5]: qHTS assay for small molecule activators of the heat shock response signaling pathway (AID 743210; active = well fitted activation curve with a large enough effect in the signal ratio in the repeat runs, with a control signal flat, not every such curve was filed as active; the % refers to the signal ratio; note: series mostly up to about 63 µM). Put shortly: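 Beta-lactamase reporter read-out: FRET substrate fluorescence after 2.5 h at RT, following 5 h compound treatment at 37 C of HeLa cells carrying HSE-driven bla reporter; quantitative HTS format.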
Test [6] can be described thus: qHTS assay to identify aromatase inhibitors - cell viability counter screen (AID 743084).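 Note: cells stimulated with testosterone during compound exposure; nearly all actives have a fitted effect of over 55% in size.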
Test [7] is described as follows: qHTS assay for small molecule agonists of the antioxidant response element (ARE) signaling pathway (AID 743202; active = well fitted activation curve with a large enough effect in the signal ratio in the repeat runs, not every such curve was filed as active; the % refers to the signal ratio). Put shortly:
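HepG2 ARE-bla reporter line, 2,000 cells/well; 5 h preincubation 37 C/5% CO2; compound (DMSO) 16 h 37 C; B/G FRET substrate 2 h RT; fluorescence intensity.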

The target of test [8] is Aryl hydrocarbon receptor (Homo sapiens) (UniProt P35869). Put plainly: qHTS assay to identify small molecule that activate the aryl hydrocarbon receptor (AhR) signaling pathway (AID 743085).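 For activation: HG2L7.5c1 human HepG2 liver cells with stably integrated DRE-driven firefly reporter; series mostly up to about 70 µM.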 Note: nearly all actives have a fitted effect of over 15% in size. Note: potency is the fitted concentration of half-maximal effect. In a few lines:
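Compounds were tested in HepG2 hepatocellular carcinoma cells harbouring a stably integrated luciferase gene under control of 20 DREs. Increased reporter signal after 24 h treatment at 37C was taken as AhR activation.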

Sequence of Aryl hydrocarbon receptor (Homo sapiens) (P35869 whole entry, looked up): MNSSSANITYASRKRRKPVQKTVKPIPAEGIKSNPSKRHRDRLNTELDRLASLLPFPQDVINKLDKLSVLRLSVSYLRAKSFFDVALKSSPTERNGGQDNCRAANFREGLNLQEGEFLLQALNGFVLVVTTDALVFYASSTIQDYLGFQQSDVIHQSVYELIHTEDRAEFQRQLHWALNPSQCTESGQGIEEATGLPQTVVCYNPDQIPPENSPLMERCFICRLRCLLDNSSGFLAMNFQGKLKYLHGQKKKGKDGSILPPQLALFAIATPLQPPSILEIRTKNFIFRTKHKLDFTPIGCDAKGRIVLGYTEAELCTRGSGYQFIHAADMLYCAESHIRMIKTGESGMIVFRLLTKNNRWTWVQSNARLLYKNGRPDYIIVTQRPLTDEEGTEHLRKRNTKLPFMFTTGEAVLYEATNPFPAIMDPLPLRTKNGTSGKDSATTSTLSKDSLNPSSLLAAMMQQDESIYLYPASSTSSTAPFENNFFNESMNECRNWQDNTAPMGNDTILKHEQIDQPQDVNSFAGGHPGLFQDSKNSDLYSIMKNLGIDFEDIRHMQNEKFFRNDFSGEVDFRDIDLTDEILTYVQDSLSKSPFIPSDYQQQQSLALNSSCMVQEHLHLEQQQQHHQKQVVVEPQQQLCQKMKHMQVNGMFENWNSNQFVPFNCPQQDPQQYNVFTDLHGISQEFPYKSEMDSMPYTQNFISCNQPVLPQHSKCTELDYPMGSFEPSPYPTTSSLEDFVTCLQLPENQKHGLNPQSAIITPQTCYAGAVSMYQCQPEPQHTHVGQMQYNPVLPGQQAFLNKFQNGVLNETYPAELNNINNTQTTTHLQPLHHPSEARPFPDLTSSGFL

As to `CC(C)N(C(=O)SCC(Cl)=C(Cl)Cl)C(C)C`, the Potency result in test [1], in test [2], in test [3], in test [4] and in test [5] was “inactive” each time.

`COc1ccc(C(CN(C)C)C2(O)CCCCC2)cc1` (stereo unspecified): the Potency result in test [6], in test [1], in test [2], in test [7], in test [3] and in test [4] was “inactive” each time. Also, the Potency result in test [5] is “inactive”.

On to `CN(C)c1ccc(C(=O)c2ccc(N(C)C)cc2)cc1`, for which the Potency entry in test [6], in test [2], in test [3], in test [4] and in test [5] was “inactive” in each case. In addition, the Potency in test [8] is 428 nM (active) and 3.86 µM (active).

Take `CCCCN(CC)c1c([N+](=O)[O-])cc(C(F)(F)F)cc1[N+](=O)[O-]`: the Potency entry in test [6], in test [8], in test [1], in test [2], in test [3] and in test [4] was “inactive” throughout. Further, the Potency entry in test [5] is “inactive”.

In the case of `COP(=S)(OC)Oc1cc(Cl)c(Cl)cc1Cl`, the Potency result in test [6], in test [1], in test [2], in test [3], in test [4] and in test [5] was “inactive” throughout. In test [8], the Potency entry is “inactive and 30.4 µM (active)”.

As for `Nc1ccc(Cl)cc1N`, the Potency entry in test [6], in test [2] and in test [4] was “inactive” throughout. The Potency was 11.3 µM (active) and 13.7 µM (active) in test [8]; “inactive and 6.11 µM (active)” in test [3].

For the molecule `CCOCN(C(=O)CCl)c1c(C)cccc1CC`, the Potency entry in test [8], in test [1] and in test [2] was “inactive” each time. In test [3], the Potency is 14.5 µM (active) and 21.7 µM (active).
